According to PubChem BioAssay (NCI):
This is part of a sample that, as a whole, favours compounds with a hit. Of some 79,000 tested, about 15% had one in any assay. Calls of active or inactive are those of the source. Cut-off read from the data, not from the text of the source: active = growth inhibition above about 70%; inactive = the rest.

Assays:
[1] = NCI Yeast Anticancer Drug Screen. Data for the rad52 strain (AID 147);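 note: 0% = growth of vehicle-treated control cultures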; conditions: S. cerevisiae rad52 mutant growth inhibition, hits give high values
Procedure, shortened: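 Vehicle-treated cultures served as the reference for growth inhibition of compound-exposed yeast bearing a DNA repair mutation.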

[2] = NCI Yeast Anticancer Drug Screen. Data for the wt1 strain (AID 149);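 note: 0% = growth of vehicle-treated wt1 cultures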; conditions: S. cerevisiae wt1 strain (SPY 50644) growth inhibition, hits give high values
Procedure, shortened: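 The wt1 strain was treated with compounds, and growth was compared with vehicle-treated cultures to give inhibition.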

[3] = NCI Yeast Anticancer Drug Screen. Data for the rad50EPP+ strain (AID 151);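 note: 0% = growth of vehicle-treated control cultures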; conditions: S. cerevisiae rad50 mutant strain, hits give high values
Procedure, shortened: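 In this screen, rad50EPP+ yeast were exposed to compounds. Growth inhibition was scored against vehicle-treated controls.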

[4] = NCI Yeast Anticancer Drug Screen. Data for the mgt1 strain (AID 153); conditions: S. cerevisiae mgt1 mutant growth inhibition, hits give high values
Procedure, shortened: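 mgt1 strain exposed; growth vs vehicle control recorded as inhibition.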

[5] = NCI Yeast Anticancer Drug Screen. Data for the rad50 strain (AID 155);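 note: 0% = growth of vehicle-only cultures of the same strain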; conditions: S. cerevisiae rad50 strain growth inhibition, hits give high values
Procedure, shortened: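 Cells are treated with compound, grown, and their growth is then scored against vehicle-only cultures of the same repair-deficient yeast strain.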

[6] = NCI Yeast Anticancer Drug Screen. Data for the mec2-1 strain (AID 157); conditions: S. cerevisiae mec2-1 strain, hits give high values
Procedure, shortened: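 Vehicle-treated cultures served as reference for growth inhibition of compound-exposed mec2-1 yeast.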

[7] = NCI Yeast Anticancer Drug Screen. Data for the sgs1 mgt1 strain (AID 161);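 note: 0% = growth of cultures given vehicle only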; conditions: S. cerevisiae sgs1 mgt1 strain, hits give high values
Procedure, shortened: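 Read-out: growth inhibition vs vehicle controls. Cells: mutant yeast strain deficient in DNA damage repair.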

[8] = NCI Yeast Anticancer Drug Screen. Data for the CLN2oe strain (AID 163);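 note: 0% = growth of vehicle-only control cultures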; conditions: S. cerevisiae CLN2oe strain, hits give high values
Procedure, shortened: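 Inhibition relative to vehicle-treated yeast is reported. Cells: strain with genetic alteration in cell-cycle control, grown with compound.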

[9] = NCI Yeast Anticancer Drug Screen. Data for the cln2 rad14 strain (AID 165);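 note: 0% = growth equal to vehicle treated cultures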; conditions: S. cerevisiae cln2 rad14 strain, hits give high values
Procedure, shortened: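 Each compound was tested on cln2 rad14 yeast. Inhibition of growth was calculated against vehicle-exposed controls.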

[10] = NCI Yeast Anticancer Drug Screen. Data for the bub3 strain (AID 167); conditions: S. cerevisiae bub3 mutant strain, hits give high values
Procedure, shortened: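 Part of a panel of yeast mutants defective in DNA damage repair or cell cycle regulation. Each strain is grown with compound, and inhibition is calculated relative to solvent-treated cultures.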

[11] = NCI Yeast Anticancer Drug Screen. Data for the wt2 strain (AID 169);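 note: 0% = growth of vehicle-treated yeast cultures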; conditions: S. cerevisiae wt2 strain growth inhibition, hits give high values
Procedure, shortened: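 Inhibition of yeast growth was determined after compound treatment, normalised to controls receiving only vehicle.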

[12] = NCI Yeast Anticancer Drug Screen. Data for the mlh1 strain (AID 171);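 note: 0% = growth of vehicle-treated control cultures of the same strain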; conditions: S. cerevisiae mlh1 strain growth inhibition, hits give high values
Procedure, shortened: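 Vehicle-normalised growth inhibition of a repair- or checkpoint-altered yeast strain following compound treatment.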

[13] = NCI Yeast Anticancer Drug Screen. Data for the sgs1 strain (AID 173);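 note: 0% = growth of vehicle-only control cultures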; conditions: S. cerevisiae sgs1 mutant, hits give high values
Procedure, shortened: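 Screen format: yeast with repair or checkpoint alterations, compound exposure, growth read relative to vehicle.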

[14] = NCI Yeast Anticancer Drug Screen. Data for the mlh1 rad18 strain (AID 175); conditions: S. cerevisiae mlh1 rad18 strain growth inhibition, hits give high values
Procedure, shortened: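 Vehicle-treated cultures served as the reference for growth inhibition in a yeast strain carrying DNA damage repair alterations exposed to each compound.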

[15] = NCI Yeast Anticancer Drug Screen. Data for the rad14 strain (AID 159);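 note: 0% = growth of vehicle-treated control cultures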; conditions: S. cerevisiae rad14 strain growth inhibition, hits give high values
Procedure, shortened: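 Readout: yeast growth inhibition, referenced to vehicle-only cultures. Strain bears a defined alteration in DNA damage repair.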

[16] = NCI Yeast Anticancer Drug Screen. Data for the rad18 strain (AID 177); conditions: S. cerevisiae rad18 mutant growth inhibition, hits give high values
Procedure, shortened: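 Test articles were incubated with altered yeast defective in DNA damage repair. Results are given as inhibition of growth versus vehicle.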

[17] = at 5.0 µM (retest, dose inferred, filed as 0.5)
[18] = at 50.0 µM (retest, dose inferred, filed as 5.0)

Measured: growth inhibition

CN(N=O)C(=O)N[C@@H](C=O)[C@@H](O)[C@H](O)[C@H](O)CO
inactive: [1]; at 1.2 µM 0% | [1]; at 3.7 µM 1% | [1]; at 11.0 µM 5% | [1]; at 33.0 µM 2% | [1]; at 100.0 µM 3% | [2]; at 1.2 µM 0% | [2]; at 3.7 µM -1% | [2]; at 11.0 µM 0% | [2]; at 33.0 µM -1% | [2]; at 100.0 µM 20% | [3]; at 1.2 µM 0% | [3]; at 3.7 µM 0% | [3]; at 11.0 µM 0% | [3]; at 33.0 µM -7% | [3]; at 100.0 µM 3% | [4]; at 1.2 µM -1% | [4]; at 3.7 µM -1% | [4]; at 11.0 µM -18% | [4]; at 33.0 µM 0% | [4]; at 100.0 µM -1% | [5]; at 1.2 µM -1% | [5]; at 3.7 µM -1% | [5]; at 11.0 µM 4% | [5]; at 33.0 µM -1% | [5]; at 50.0 µM 3.9% | [5]; at 100.0 µM -2% | [6]; at 1.2 µM -3% | [6]; at 3.7 µM -7% | [6]; at 11.0 µM -6% | [6]; at 33.0 µM 2% | [6]; at 50.0 µM -7.8% | [6]; at 100.0 µM -7% | [7]; at 50.0 µM 17.6% | [8]; at 1.2 µM -10% | [8]; at 3.7 µM -3% | [8]; at 11.0 µM -6% | [8]; at 33.0 µM -9% | [8]; at 100.0 µM -6% | [9]; at 50.0 µM -1.1% | [10]; at 1.2 µM 1% | [10]; at 3.7 µM 0% | [10]; at 11.0 µM 0% | [10]; at 33.0 µM -4% | [10]; at 50.0 µM 7.3% | [10]; at 100.0 µM -1% | [11]; at 1.2 µM -3% | [11]; at 3.7 µM 0% | [11]; at 11.0 µM -2% | [11]; at 33.0 µM -1% | [11]; at 100.0 µM -1% | [12]; at 1.2 µM -1% | [12]; at 3.7 µM -1% | [12]; at 11.0 µM 1% | [12]; at 33.0 µM 0% | [12]; at 100.0 µM 0% | [13]; at 1.2 µM 0% | [13]; at 3.7 µM 0% | [13]; at 11.0 µM 2% | [13]; at 33.0 µM 2% | [13]; at 100.0 µM 1% | [14]; at 50.0 µM 4.1%

CC(=O)c1cc2c(Cl)cc(Cl)cc2oc1=O
active: [5]; [18] 83% | [6]; [17] 77% | [6]; [18] 94% | [9]; [18] 71% | [14]; [18] 96%
inactive: [1]; at 1.2 µM 20% | [1]; at 3.7 µM 19% | [1]; at 11.0 µM 4% | [1]; at 33.0 µM 9% | [1]; at 100.0 µM 20% | [2]; at 1.2 µM -38% | [2]; at 3.7 µM -33% | [2]; at 11.0 µM -38% | [2]; at 33.0 µM -33% | [2]; at 100.0 µM -22% | [3]; at 1.2 µM -15% | [3]; at 3.7 µM -16% | [3]; at 11.0 µM -2% | [3]; at 33.0 µM -10% | [3]; at 100.0 µM 15% | [4]; at 1.2 µM 9% | [4]; at 3.7 µM 5% | [4]; at 11.0 µM -13% | [4]; at 33.0 µM -4% | [4]; at 100.0 µM 6% | [5]; at 1.2 µM -24% | [5]; at 3.7 µM -17% | [5]; [17] 30% | [5]; at 11.0 µM -13% | [5]; at 33.0 µM -20% | [5]; at 50.0 µM -5.9% | [5]; at 100.0 µM -5% | [6]; at 1.2 µM 8% | [6]; at 3.7 µM 0% | [6]; at 11.0 µM -14% | [6]; at 33.0 µM 3% | [6]; at 50.0 µM 53.8% | [6]; at 100.0 µM -8% | [15]; at 1.2 µM -19% | [15]; at 3.7 µM -21% | [15]; at 11.0 µM -13% | [15]; at 33.0 µM -6% | [15]; at 100.0 µM 14% | [7]; [17] -8% | [7]; [18] 20% | [8]; at 1.2 µM -26% | [8]; at 3.7 µM -22% | [8]; at 11.0 µM -7% | [8]; at 33.0 µM -10% | [8]; at 100.0 µM -5% | [9]; [17] 64% | [10]; at 1.2 µM -21% | [10]; at 3.7 µM -17% | [10]; [17] 24% | [10]; at 11.0 µM -4% | [10]; at 33.0 µM -25% | [10]; [18] 46% | [10]; at 100.0 µM 13% | [11]; at 1.2 µM -22% | [11]; at 3.7 µM -27% | [11]; at 11.0 µM -34% | [11]; at 33.0 µM -40% | [11]; at 100.0 µM -18% | [12]; at 1.2 µM -36% | [12]; at 3.7 µM -35% | [12]; at 11.0 µM -32% | [12]; at 33.0 µM -12% | [12]; at 100.0 µM -5% | [13]; at 1.2 µM -31% | [13]; at 3.7 µM -40% | [13]; at 11.0 µM -29% | [13]; at 33.0 µM -15% | [13]; at 100.0 µM -42% | [14]; [17] 35% | [14]; at 50.0 µM 1.3% | [16]; at 1.2 µM 10% | [16]; at 3.7 µM -3% | [16]; at 11.0 µM -11% | [16]; at 33.0 µM -11% | [16]; at 100.0 µM -6%

O=[N+]([O-])c1cc(S(=O)(=O)Nc2ccccc2)ccc1Cl
active: [1]; at 33.0 µM 89% | [1]; at 100.0 µM 98% | [2]; at 33.0 µM 86% | [2]; at 100.0 µM 99% | [4]; at 33.0 µM 93% | [4]; at 100.0 µM 99% | [5]; at 33.0 µM 90% | [5]; [18] 99% | [5]; at 50.0 µM 88.5% | [5]; at 100.0 µM 97% | [15]; at 33.0 µM 91% | [15]; at 100.0 µM 98% | [7]; [18] 95% | [7]; at 50.0 µM 90.5% | [8]; at 33.0 µM 93% | [8]; at 100.0 µM 98% | [9]; [18] 97% | [9]; at 50.0 µM 89.2% | [10]; at 33.0 µM 91% | [10]; [18] 96% | [10]; at 50.0 µM 86.2% | [10]; at 100.0 µM 99% | [11]; at 33.0 µM 90% | [11]; at 100.0 µM 99% | [12]; at 33.0 µM 89% | [12]; at 100.0 µM 98% | [13]; at 33.0 µM 89% | [13]; at 100.0 µM 98% | [14]; [18] 100% | [14]; at 50.0 µM 86.8% | [16]; at 33.0 µM 94% | [16]; at 100.0 µM 99%
inactive: [1]; at 1.2 µM 2% | [1]; at 3.7 µM 6% | [1]; at 11.0 µM 15% | [2]; at 1.2 µM -20% | [2]; at 3.7 µM -20% | [2]; at 11.0 µM 0% | [3]; at 1.2 µM 14% | [3]; at 3.7 µM 6% | [3]; at 11.0 µM 1% | [3]; at 33.0 µM 20% | [3]; at 100.0 µM 48% | [4]; at 1.2 µM 15% | [4]; at 3.7 µM 3% | [4]; at 11.0 µM 30% | [5]; at 1.2 µM -7% | [5]; at 3.7 µM 3% | [5]; [17] 34% | [5]; at 11.0 µM 19% | [15]; at 1.2 µM -4% | [15]; at 3.7 µM -8% | [15]; at 11.0 µM 2% | [7]; [17] -26% | [8]; at 1.2 µM -8% | [8]; at 3.7 µM -1% | [8]; at 11.0 µM 35% | [9]; [17] 33% | [10]; at 1.2 µM 11% | [10]; at 3.7 µM 19% | [10]; [17] -20% | [10]; at 11.0 µM 45% | [11]; at 1.2 µM -26% | [11]; at 3.7 µM -6% | [11]; at 11.0 µM 4% | [12]; at 1.2 µM -34% | [12]; at 3.7 µM -20% | [12]; at 11.0 µM 13% | [13]; at 1.2 µM 4% | [13]; at 3.7 µM -3% | [13]; at 11.0 µM 33% | [14]; [17] 35% | [16]; at 1.2 µM 1% | [16]; at 3.7 µM 9% | [16]; at 11.0 µM 27%
